The source of these data is PubChem BioAssay (NCATS).

SMILES strings stand for the structures. Results filed as inconclusive are left out. More than one record can exist for a structure, and the calls need not agree. Calls of active or inactive are those of the source. Calls come from the whole dose curve; as a rule, active = well fitted inhibition curve with a large enough effect; inconclusive = small, poorly fitted or top-dose-only effect; inactive = flat fitted curve, though single readings scatter.

Common to all, as to test: qHTS profiling for inhibitors of Plasmodium falciparum proliferation (AID 504749); note: nearly all actives have a fitted effect of over 60% in size
Common to all, as to details: P. falciparum in erythrocytes, SYBR Green DNA, 72 h; series mostly up to 28.7 µM

One assay relates to CP203. In a few lines:
(§1)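 P. falciparum-infected erythrocytes (0.3% parasitemia, 2.5% hematocrit final) were exposed to compounds for 72 h at 37 C in 5% CO2, then lysed with SYBR Green buffer overnight at room temperature; parasite DNA fluorescence was normalized to artemisinin and DMSO controls.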

Another assay deals with CP211. In short, it runs like this: as §1
Another assay has as its system CP215. In short, it runs like this: as §1
Another assay relates to CP217. In short, it runs like this: as §1
For the next assay, the system named is CP237. In short, it runs like this:
as §1

For the next assay, the system named is CP238. In short, it runs like this: as §1
A further assay has as its system CP247. In short, it runs like this:
as §1

A further assay concerns CP250. In a few lines:
as §1

Another assay deals with CP252. In short, it runs like this: as §1
The test system of the next assay is CP256. In a few lines:
as §1
Potency is the fitted concentration of half-maximal effect.

For `CCC(N)Cc1c[nH]c2ccccc12` (centres undefined), the Potency entry with CP203, in the assay with CP211, with CP215, in the assay with CP217, in the assay with CP237 and in the assay with CP238 was “inactive” throughout. For the same compound, the Potency result in the assay with CP247, with CP250, in the assay with CP252 and with CP256 was “inactive” throughout.

For the compound `CCC(C)(S(=O)(=O)CC)S(=O)(=O)CC`, the Potency entry with CP203, in the assay on CP211, in the assay with CP215, in the assay on CP217, in the assay with CP237 and with CP238 was “inactive” throughout. The Potency result with CP247, in the assay with CP252 and in the assay on CP256 was “inactive” throughout.

Regarding `C#CC(C)(O)CC` (centres undefined), the Potency result with CP203, with CP211, in the assay with CP215, in the assay on CP217, in the assay with CP237 and in the assay on CP238 was “inactive” in each case. The Potency entry in the assay with CP247, with CP250, in the assay on CP252 and in the assay with CP256 was “inactive” each time.

Consider `O=C(NCNC(=O)NC1C(=O)NC(=O)N1CO)NC1C(=O)NC(=O)N1CO` (centres undefined), for which the Potency result with CP203, in the assay on CP211, in the assay with CP215, with CP217, with CP237 and in the assay on CP238 was “inactive” each time. In addition, the Potency entry in the assay with CP247, in the assay on CP250, with CP252 and in the assay on CP256 was “inactive” each time.

For the compound `[N-]=[N+]=CC(=O)OCC(N)C(=O)O` (centres undefined), the Potency result in the assay with CP203, in the assay with CP211, with CP215, with CP217, in the assay on CP237 and with CP238 was “inactive” throughout. Further, the Potency result in the assay on CP247, with CP250, in the assay with CP252 and in the assay on CP256 was “inactive” in each case.

For `CC(C)(C)c1cc(O)ccc1O`, the Potency in the assay with CP203 is 15.1 µM (active); in the assay on CP211, 12 µM (active) and inactive; in the assay with CP215, 10.7 µM (active); in the assay on CP217, 8.91 µM (active); with CP237 it was 6.31 µM (active); in the assay with CP238, 10 µM (active). For the same compound, the Potency with CP247 is 4.47 µM (active); in the assay with CP250, 7.94 µM (active); in the assay on CP252 it was 8.91 µM (active) and inactive; in the assay with CP256, 11.2 µM (active).

Take `O=[N+]([O-])c1cc(I)c(O)c(I)c1`: the Potency entry in the assay on CP203, in the assay on CP211, in the assay with CP215, in the assay with CP217, in the assay with CP237 and in the assay on CP238 was “inactive” throughout. The Potency result in the assay with CP247, with CP250, with CP252 and in the assay with CP256 was “inactive” throughout.

`ClC(Cl)(Cl)Cl`: the Potency entry in the assay with CP203, with CP211, with CP215, in the assay on CP217, in the assay on CP237 and in the assay with CP238 was “inactive” in each case. Further, the Potency entry in the assay with CP247, in the assay with CP250, with CP252 and in the assay on CP256 was “inactive” each time.

Turning to `O=C(O)C(Cl)(Cl)Cl`, the Potency result with CP203, in the assay with CP211, in the assay with CP215, with CP217, in the assay on CP237 and with CP238 was “inactive” throughout. Moreover, the Potency entry in the assay on CP247, with CP250, with CP252 and in the assay with CP256 was “inactive” in each case.

On to `O=CC=O`, for which the Potency result in the assay on CP203, in the assay on CP211, with CP215, in the assay on CP217, in the assay with CP237 and in the assay on CP238 was “inactive” in each case. Moreover, the Potency result in the assay with CP247, with CP250, in the assay on CP252 and in the assay with CP256 was “inactive” each time.

In the case of `CCCCNCC(O)c1ccc(O)cc1` (centres undefined), the Potency entry in the assay with CP203, with CP211, with CP215, with CP217, with CP237 and in the assay with CP238 was “inactive” in each case. Also, the Potency entry in the assay with CP247, in the assay on CP250, in the assay on CP252 and with CP256 was “inactive” each time.

For the compound `O=C(CS(=O)C(c1ccccc1)c1ccccc1)NO` (centres undefined), the Potency entry with CP203, with CP211, in the assay with CP215, in the assay with CP217, in the assay with CP237 and with CP238 was “inactive” in each case. Moreover, the Potency result in the assay on CP247, with CP250, in the assay on CP252 and in the assay on CP256 was “inactive” each time.

As for `Clc1ccccc1Cl`, the Potency entry in the assay on CP203, with CP211, in the assay on CP215, in the assay on CP217, in the assay on CP237 and in the assay on CP238 was “inactive” each time. The Potency entry in the assay with CP247, with CP250, with CP252 and in the assay on CP256 was “inactive” in each case.

For the compound `CN1c2ccccc2C(NCCCCCCC(=O)O)c2ccc(Cl)cc2S1(=O)=O` (centres undefined), the Potency entry in the assay with CP203, in the assay on CP211, in the assay with CP215, in the assay with CP217, in the assay with CP237 and in the assay with CP238 was “inactive” each time. Further, the Potency entry with CP247, in the assay on CP250, in the assay with CP252 and in the assay with CP256 was “inactive” throughout.

Regarding `CC(=O)OC1CN2CCC1CC2` (centres undefined), the Potency result in the assay with CP203, in the assay on CP211, in the assay with CP215, with CP217, in the assay on CP237 and in the assay with CP238 was “inactive” each time. Besides, the Potency entry with CP247, with CP250, in the assay on CP252 and with CP256 was “inactive” throughout.

In the case of `O=C1CC[C@@]2(O)C3Cc4ccc(O)c5c4C2(CCN3CC2CC2)[C@H]1O5` (some centres undefined), the Potency entry in the assay with CP203, in the assay with CP211, with CP215, in the assay on CP217, in the assay with CP237 and with CP238 was “inactive” in each case. Further, the Potency result in the assay on CP247, in the assay with CP250, in the assay on CP252 and in the assay with CP256 was “inactive” throughout.

For `O=C1C2CC=CCC2C(=O)N1SC(Cl)(Cl)Cl` (centres undefined), the Potency result in the assay on CP203, in the assay on CP211, in the assay with CP215, in the assay on CP217, with CP237 and in the assay with CP238 was “inactive” in each case. Besides, the Potency entry with CP247, in the assay with CP250, in the assay with CP252 and with CP256 was “inactive” throughout.

Take `O=P(O)(O)C(Cl)(Cl)P(=O)(O)O`: the Potency entry with CP203, in the assay with CP211, in the assay on CP215, in the assay with CP217, in the assay with CP237 and with CP238 was “inactive” throughout. For the same compound, the Potency entry in the assay with CP247, with CP250, with CP252 and in the assay on CP256 was “inactive” throughout.

Regarding `CCCCCCCCCC(=O)O[C@H]1CC[C@H]2[C@@H]3CCC4=CC(=O)CC[C@]4(C)[C@H]3CC[C@]12C`, the Potency result in the assay on CP203, in the assay on CP211, in the assay with CP215, in the assay with CP217, in the assay with CP237 and with CP238 was “inactive” in each case. In addition, the Potency result in the assay with CP247, in the assay with CP250, in the assay on CP252 and in the assay on CP256 was “inactive” each time.

As for `CN1C2CCC1CC(OC(c1ccccc1)c1ccc(Cl)cc1)C2` (centres undefined), the Potency is 12 µM (active) in the assay with CP203; 15.1 µM (active) in the assay with CP211; 10.7 µM (active) in the assay on CP215; 7.08 µM (active) in the assay on CP217; 11.2 µM (active) with CP237; 10 µM (active) in the assay on CP238. Also, the Potency in the assay with CP247 was 10 µM (active); with CP250, 10 µM (active); with CP252, 7.94 µM (active); with CP256, 7.08 µM (active).

For `O=c1[nH]cc(N(CCCl)CCCl)c(=O)[nH]1`, the Potency result in the assay on CP203, with CP211, with CP215, with CP217, in the assay on CP237 and with CP238 was “inactive” each time. Moreover, the Potency result in the assay with CP247, with CP250, in the assay on CP252 and in the assay on CP256 was “inactive” throughout.

For the compound `S=C(S)N1CCNCC1`, the Potency entry with CP203, in the assay on CP211, in the assay on CP215, in the assay with CP217, in the assay on CP237 and with CP238 was “inactive” in each case. The Potency entry in the assay on CP247, in the assay with CP250, in the assay on CP252 and in the assay on CP256 was “inactive” each time.

On to `N#CC1(N2CCCCC2)CCCCC1`, for which the Potency entry in the assay with CP203, in the assay with CP211, in the assay on CP215, in the assay on CP217, in the assay on CP237 and with CP238 was “inactive” throughout. Further, the Potency result in the assay on CP247, with CP250, with CP252 and with CP256 was “inactive” each time.
